Screening data deposited in PubChem by Sanford-Burnham Center for Chemical Genomics.
Sampled rows, rich in hits. Any-hit rate of the full collection: about 2.1%.
PABP FP inh: PABP-poly(A) binding inhibition; actives 1% (n = 290,000); PABP-poly(A) RNA binding, fluorescence polarization; inhibition, % at 35 µM; P11940;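 also: calls also rest on retests at 20 µM and on dose response follow-up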
eIF4H FP inh: inhibitors of RNA binding by human eIF4H; actives 0.94% (n = 290,000); inhibition, % at 35 µM; eIF4H fluorescence polarization binding assay; Q15056; AID 2012;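 also: calls also rest on retests at 20 µM and on dose response follow-up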
CendR NRP1 mod: NRP-1/CendR interaction modulation; inhibition, % at 25 µM; O14786; actives 0.85% (n = 360,000); FAM-RPARPAR peptide binding to NRP-1, fluorescence polarization;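 active = inhibition or corrected inhibition above about 18%, plus a signal ratio from 0.5 to 1.5, limit read from the data, passing the limit was not always enough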
MLLE-PAM2 inh: inhibitors of microRNA-mediated deadenylation, human PABP1 MLLE binding | inhibition, % at 20 µM | GST-MLLE / FITC-PAM2 fluorescence polarization | P11940 | actives 0.36% (n = 360,000); in the data active = inhibition above about 35%, passing the limit was not always enough;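 also: plate controls were DMSO wells with GST-MLLE for no effect and wells lacking GST-MLLE protein for full effect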
* marks the source's active call; other numbers are inactive results; ? = inconclusive; / = no result given; + = active, no number. Unless noted, no rule for the calls is given here.

SMILES	PABP FP inh	eIF4H FP inh	CendR NRP1 mod	MLLE-PAM2 inh
O=S(=O)(c1ccc(=S)[nH]c1)N1CCOCC1	/	/	-0.3	46.0*
Cc1ccccc1NC(=O)c1sc2nc(N3CCOCC3)c3c(c2c1N)CCCC3	3.3	-15.4	33.3*	16.5
O=C(NCc1cccnc1)[C@@H]1CC=C[C@@H]2CCN(Cc3ccccc3)C(=O)[C@@H]21	/	/	32.4*	9.4
COc1ccc(NC(=O)C2CCN(S(=O)(=O)c3ccc4c(c3)CC(C)N4C(C)=O)CC2)c(OC)c1 (stereo unspecified)	-1.5	0.1	14.2	16.0
O=C(O)/C(=C/c1ccco1)NC(=O)c1ccccc1	120.4*	72.1*	-4.4	5.9
Cc1ccc(/C=C/C(=O)Nc2nn[nH]n2)o1	5.9	38.0	-9.6	36.4*
CCOc1ccc(S(=O)(=O)N2CCC(C(=O)NCCc3ccc(S(N)(=O)=O)cc3)CC2)cc1	-5.1	-4.6	11.9	8.1
NC1=NC[C@@H](Cc2ccc(O)cc2)N1CCCCC1CCCCC1	1.0	10.8	30.9*	-2.1
CCCCCNC(=O)C(c1cc2ccccc2o1)n1c(=O)c(-c2cc3ccccc3[nH]2)nc2ccccc21 (stereo unspecified)	/	/	8.9	/
CC(C#N)Sc1ncnc2sc(-c3ccccc3)cc12 (stereo unspecified)	7.8	-11.5	-3.5	-7.4
COc1cc(NC(=O)C[n+]2ccc(C(=O)c3ccccc3)cc2)cc(OC)c1	/	/	4.2	-1.8
Nc1nnc(SCC(=O)Nc2sc3c(c2C(=O)c2ccccc2)CCCC3)s1	-5.7	-1.6	2.9	-1.5
O=C(CC(NC(=O)OCc1ccccc1)C(=O)O)OCc1ccccc1 (stereo unspecified)	-7.3	-3.2	-4.7	0.8
Oc1c(Cl)cc(Cl)cc1C=Nc1ccc2c(c1)OCCO2	51.1*	16.2*	-71.2	-45.9
Cc1[nH]n(-c2ccccc2)c(=O)c1C(C[N+](=O)[O-])c1ccccc1Cl (stereo unspecified)	-5.6	-0.2	31.3*	33.8
C=CCc1cccc(C=Nc2cc(Br)ccc2O)c1O	-3.5	78.0*	-31.0	1.8
O=C(c1ccc(-c2cccc(C(F)(F)F)c2)o1)N1CCN(c2ccccc2O)CC1	7.7	-4.5	-0.9	-14.1
CNc1cccccc1=S	60.6*	101.0*	24.6*	48.9*
Cc1ccccc1NC(=O)CSc1nnc(-c2ccco2)n1N	/	/	-4.1	33.3
COc1ccccc1C=NN=C(NN=Cc1ccccc1OC)NN=Cc1ccccc1OC	/	/	7.1	10.0
COC(=O)c1ccc(OC(=O)c2ccc(OC)cc2)c(OC)c1	6.3*	53.0*	10.2	15.9
CC1(c2ccc(F)cc2)OC(=O)c2c1ccc1ccccc21 (stereo unspecified)	/	/	-3.6	-1.1
C#CCSc1nc(-c2ccccc2)cc(C(F)(F)F)c1C#N	-12.6	1.0	-2.3	-24.6
CN(CCOc1ccc(Cl)cc1)C(=O)C1CCN(C(=O)c2ccc(Cl)cc2)CC1	-7.0	-7.1	-8.6	3.1
COc1ccc(NC(=O)C(Sc2nnc(-c3ccncc3)n2-c2ccccc2C)c2ccccc2)cc1Cl (stereo unspecified)	10.6	0.6	-1.3	-50.1
SMILES	PABP FP inh	eIF4H FP inh	CendR NRP1 mod	MLLE-PAM2 inh
Cc1cc(C)n2nc(SCC(=O)N3CC(C)CC(C)C3)nc2n1 (stereo unspecified)	/	/	22.0	-1.1
CC1=CC(C)(C)N(S(=O)(=O)c2ccc(C)cc2)c2ccc(C)cc21	9.0	1.6	4.1	5.3
Oc1ccc(C[C@H]2CNCCN2CC2(c3ccccc3)CC2)cc1	/	/	-8.7	8.4
O=C(O)c1ccccc1/C=N/NC(=O)c1cc(-c2ccco2)nc2ccccc12	76.5*	81.9*	-54.6	-24.7
CCCCCCCCCc1conc1C(=O)/C=C/c1ccco1	/	/	-7.6	/
Cc1ccc(NC(=O)CN2C(=O)NC3(CCCCC3C)C2=O)cc1S(=O)(=O)N1CCOCC1 (stereo unspecified)	/	/	-4.5	-5.8
O=C(NCCc1ccccn1)c1cc2ccccc2o1	1.1	-16.5	14.8	-5.8
CCc1cc(C(=O)Nc2ncccc2O)sc1C	4.0	10.8	6.4	-2.3
NS(=O)(=O)c1ccc(NC(=O)COc2cccc3ccccc23)cc1	4.5	6.7	20.7	-3.1
CCN1C[C@@H]2[C@@H]3C(=O)N(Cc4ccccc4)C(=O)[C@@H]3[C@](Cc3ccccc3)(C1=O)N2C(=O)c1ccc(C(F)(F)F)cc1	/	/	0.7	1.1
Cc1ccc(S(=O)(=O)N2[C@@H](c3ccc(Cl)cc3)C(C(=O)O)=CC[C@H]2c2cccs2)cc1	/	/	6.6	5.4
Cc1ccc(C)c(N2CCN(C(=O)Cc3c(C(=O)O)[nH]c4ccc(Cl)cc34)CC2)c1	2.0*	?	7.2	4.6
O=c1c2[nH]cnc2n(-c2ccccc2)c(=O)n1Cc1ccccc1	-4.4	0.0	-8.1	-0.2
COc1ccc(Cc2nnc(SCC(=O)Nc3ccccc3C#N)o2)cc1	-7.6	-8.9	6.5	-5.8
On1c2c(c3c4nonc4ccc31)CCCC2	58.8*	77.1*	/	/
COc1ccccc1CP(=O)(c1ccccc1)c1ccccc1	110.4	+	-2.9	10.8
Nc1c(NCc2ccccc2F)c(=O)[nH]c(=O)n1Cc1ccccc1	50.8*	50.6*	-7.4	0.9
O=C1CS/C(=N/N=C/c2ccccc2)N1c1ccc(O)cc1	2.1	16.7	0.3	9.6
c1ccc2c(c1)c1c(c3ccccc32)CN2CCCC2C1 (stereo unspecified)	/	/	-16.5	-24.2
O=C(CSc1ccc(-c2ccco2)nn1)c1ccccc1	+	101.4*	2.5	27.6
CN1CCN(c2nc3nonc3nc2N2CCN(C)CC2)CC1	99.6*	80.2*	11.5	24.8
Cc1ccc(NC(=O)CSc2nc(-c3ccco3)nc3cc(=O)[nH]n23)c(Cl)c1	56.4*	85.7*	-23.3	-4.1
CC(C)C[C@@H](COc1ccccc1)N1CCN(CCc2ccccc2)CCC1=O	1.4	-7.3	36.4*	-2.4
O=C(Nc1ccc(N2CCOCC2)nc1)c1ccc(F)cc1	65.2	40.3*	-8.7	3.1
Oc1c(Cl)cc(Cl)cc1Sc1cc(Cl)cc(Cl)c1O	+	74.1*	/	/
SMILES	PABP FP inh	eIF4H FP inh	CendR NRP1 mod	MLLE-PAM2 inh
O=C(Nc1ccc2c(c1)OCO2)O[C@@H]1C[C@H]2CCC(=O)N3CC[C@@H](C1)[C@@H]23	6.2	-8.8	20.6*	5.4
O=C1C(N2CCOCC2)=Cc2cccc3cccc1c23	/	/	117.9	171.5
CC(C)(Cc1ccc(O)cc1)NC(=O)SCc1ccccc1	15.0	0.9	-3.0	8.5
O=C(NNc1ccc(Cl)cc1)c1sccc1Cl	2.8	-10.1	0.1	42.0*
CC(C)(C)OC(=O)[C@H](Cc1ccccc1)NC(=O)c1nc[nH]c1C(=O)N1CCNCC1	/	/	34.2*	4.5
Cc1ccc(NC(=O)c2cccc(Cl)c2)nc1	-6.8	-2.9	24.9*	-1.9
CCOc1ccc(NC(=O)CCn2nc(C)c(S(=O)(=O)N3CCCCC3)c2C)cc1	7.3	-3.0	10.5	1.6
